In PubChem BioAssay (NCATS):
Results filed as inconclusive are left out. Active and inactive are the calls of the source. Unless noted, calls follow the shape of the dose curve; as a rule, active = well fitted curve in the direction sought with a large enough effect; inconclusive = small, poorly fitted or top-dose-only effect, or another doubt; inactive = no such curve, though single readings can be large; an effect the other way counts as inactive or inconclusive.

Columns and labels:
[1] = AP1 Signaling Pathway (AID 357; active = well fitted curve in either direction with a large enough effect, not every such curve was filed as active;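 also: ME-180 reporter cells stimulated with EGF at its EC50 level; % is scaled to controls: 0 for no effect and ±100 for the full control effect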)
Outline: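 In this screen, ME-180 cells in Opti-MEM with 0.5% dialyzed FBS received EC50 EGF and compound titrations for 5 h. AP-1 reporter beta-lactamase was detected via CCF4 ratio, giving AC50 for positive and negative modulators.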

[2] = NFAT Signaling Pathway (AID 444; active = well fitted curve in either direction with a large enough effect, not every such curve was filed as active;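 also: carbachol stimulus at about its EC50 of 1 µM final; % is scaled to controls: 0 for no effect and ±100 for the full control effect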); conditions: Jurkat NFAT-bla M1, carbachol, beta-lactamase ratio, 5 h; at 17.2 µM (top of the series) unless noted
Outline: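 Jurkat cells carrying an NFAT-driven β-lactamase reporter and co-transfected muscarinic M1 receptor were treated with compound plus carbachol (1 uM final, an EC50 level) for 5 h at 37 °C. CCF4 loading followed for 1 h at RT; 460/530 nm ratio gave %activity.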

[3] = Stat Signaling Pathway (AID 446; active = well fitted curve in either direction with a large enough effect, not every such curve was filed as active;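 also: ME-180 cervical cancer cells given 40 pM IL-6 alongside compound; SIE-controlled beta-lactamase reporter measured as 460/530 nm FRET emission ratio; % is scaled to controls: 0 for no effect and ±100 for the full control effect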)
Outline: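 Compound effects on IL-6-induced STAT reporter activity were measured in ME-180 cells. After overnight culture, cells were co-treated with 40 pM IL-6 for 5 hrs before beta-lactamase substrate loading at room temperature.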

[4] = biological target: Glucocorticoid receptor (Homo sapiens) (UniProt P04150); experiment: GR-GFP Redistribution (AID 450;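 active = compounds whose dose series gives a full or clear partial fitted curve of increased nuclear translocation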; also: potency is read from the fitted curve at half-maximal effect); conditions: U2OS GR-GFP nuclear translocation, laser cytometry, 2 h
Sequence of Glucocorticoid receptor (Homo sapiens) (P04150 whole entry, looked up, the tested form may be a part): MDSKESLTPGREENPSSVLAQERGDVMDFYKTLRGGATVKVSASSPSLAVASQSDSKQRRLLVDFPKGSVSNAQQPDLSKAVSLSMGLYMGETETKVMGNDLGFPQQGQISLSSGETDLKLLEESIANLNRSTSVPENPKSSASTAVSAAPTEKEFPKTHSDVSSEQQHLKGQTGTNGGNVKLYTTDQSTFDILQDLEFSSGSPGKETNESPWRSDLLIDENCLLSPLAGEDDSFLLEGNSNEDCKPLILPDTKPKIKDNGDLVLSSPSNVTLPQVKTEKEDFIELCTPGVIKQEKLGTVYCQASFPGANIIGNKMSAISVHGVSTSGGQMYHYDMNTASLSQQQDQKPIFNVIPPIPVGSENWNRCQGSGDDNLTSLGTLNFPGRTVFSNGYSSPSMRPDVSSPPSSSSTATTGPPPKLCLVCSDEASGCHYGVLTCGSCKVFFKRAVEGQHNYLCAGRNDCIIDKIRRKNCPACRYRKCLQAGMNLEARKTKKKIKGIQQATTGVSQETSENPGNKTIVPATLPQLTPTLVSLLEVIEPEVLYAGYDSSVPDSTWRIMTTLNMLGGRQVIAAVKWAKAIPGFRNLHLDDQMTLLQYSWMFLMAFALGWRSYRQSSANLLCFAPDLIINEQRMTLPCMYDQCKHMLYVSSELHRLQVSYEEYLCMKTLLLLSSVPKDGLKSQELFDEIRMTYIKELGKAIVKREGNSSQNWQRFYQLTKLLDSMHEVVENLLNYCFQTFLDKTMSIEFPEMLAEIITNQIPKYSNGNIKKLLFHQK

[5] = biological target: Mitogen-activated protein kinase 10 (Mus musculus) (UniProt Q61831); experiment: JNK3 AlphaScreen Assay (AID 530; active = well fitted curve in either direction with a large enough effect, not every such curve was filed as active;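 also: kinase came from lysate of stimulated human HepG2 cells; signal reports phosphorylation of biotinylated GST-cJun 1-79 at Ser73 with 10 µM ATP; % is scaled to controls: 0 for no effect and ±100 for the full control effect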)
Outline: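 Biotinylated GST-cJun(1-79) served as substrate for JNK3 in HepG2 lysates stimulated with IL-1beta and TNF-alpha. ATP was 10 uM final, pH 7.6. Ser73 phosphorylation was quantified by AlphaScreen (680 nm excitation).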

[6] = biological target: 3',5'-cyclic-AMP phosphodiesterase 4B (Homo sapiens) (UniProt Q07343); experiment: qHTS Assay for Inhibitors of PDE-IV (AID 607; active = well fitted activation curve with a large enough effect in the main read-out, with a control signal flat, not every such curve was filed as active; also: % of control where 0% means no effect)
Sequence of 3',5'-cyclic-AMP phosphodiesterase 4B (Homo sapiens) (Q07343 whole entry, looked up): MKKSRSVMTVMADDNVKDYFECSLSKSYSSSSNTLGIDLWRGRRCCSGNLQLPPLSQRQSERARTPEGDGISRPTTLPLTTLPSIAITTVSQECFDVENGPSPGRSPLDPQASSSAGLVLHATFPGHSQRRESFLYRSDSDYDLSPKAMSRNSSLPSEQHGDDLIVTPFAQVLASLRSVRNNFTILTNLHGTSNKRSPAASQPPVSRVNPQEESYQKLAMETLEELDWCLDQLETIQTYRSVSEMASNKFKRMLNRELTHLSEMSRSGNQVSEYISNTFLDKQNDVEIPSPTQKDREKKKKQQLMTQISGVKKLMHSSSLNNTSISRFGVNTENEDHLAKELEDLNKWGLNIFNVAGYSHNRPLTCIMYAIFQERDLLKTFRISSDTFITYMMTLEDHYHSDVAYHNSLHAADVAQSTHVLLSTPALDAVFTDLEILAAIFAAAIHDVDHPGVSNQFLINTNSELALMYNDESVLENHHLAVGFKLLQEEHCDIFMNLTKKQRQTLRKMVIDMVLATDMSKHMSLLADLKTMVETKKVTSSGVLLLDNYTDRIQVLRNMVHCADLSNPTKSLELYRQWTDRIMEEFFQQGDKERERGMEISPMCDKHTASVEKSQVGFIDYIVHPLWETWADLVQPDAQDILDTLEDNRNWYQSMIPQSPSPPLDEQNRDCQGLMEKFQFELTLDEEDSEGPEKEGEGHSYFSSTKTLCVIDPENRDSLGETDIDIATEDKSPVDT
Outline: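 ACTOne HEK293 cells carry a modified cAMP-gated CNG channel and express endogenous PDE4; plated 1000 cells/well, compounds up to 22.9 uM final. Membrane-potential dye fluorescence (ex 535/em 590) was read; parental cells received 10 uM forskolin + 100 uM RO 20-1724.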

[7] = qHTS Assay for Lipid Storage Modulators (AID 1519; calls by dose curve); conditions: Drosophila S3 cells, BODIPY lipid droplet/cell ratio, laser cytometry, cells loaded with oleic acid; for activity change, negative = inhibition: at 25.7 µM (top of the series)
Outline: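 Cells seeded at 5,000 per well were treated with compounds over a concentration series and loaded with oleic acid (400 uM, as added). Lipid droplet fluorescence (488 nm excitation, 500-530 nm channel) was read by laser-scanning cytometry and normalized to 20 uM Triacsin C.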

[8] = biological target: ATP-dependent 6-phosphofructokinase (Trypanosoma brucei brucei) (UniProt O15648); experiment: qHTS Assay to Find Inhibitors of T. brucei phosphofructokinase: hit validation (AID 492961)
Sequence of ATP-dependent 6-phosphofructokinase (Trypanosoma brucei brucei) (O15648 whole entry, looked up): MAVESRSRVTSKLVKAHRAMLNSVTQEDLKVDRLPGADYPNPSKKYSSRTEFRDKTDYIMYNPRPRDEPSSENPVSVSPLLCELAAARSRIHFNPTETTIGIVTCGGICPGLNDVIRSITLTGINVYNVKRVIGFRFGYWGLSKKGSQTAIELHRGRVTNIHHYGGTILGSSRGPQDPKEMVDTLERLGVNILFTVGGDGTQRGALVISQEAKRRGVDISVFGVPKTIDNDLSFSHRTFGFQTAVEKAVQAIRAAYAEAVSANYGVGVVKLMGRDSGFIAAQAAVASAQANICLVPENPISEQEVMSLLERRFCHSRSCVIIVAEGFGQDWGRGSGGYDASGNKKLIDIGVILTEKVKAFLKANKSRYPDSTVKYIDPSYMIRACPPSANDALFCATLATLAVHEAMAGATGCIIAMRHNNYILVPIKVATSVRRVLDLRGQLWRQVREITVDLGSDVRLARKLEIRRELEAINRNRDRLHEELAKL
Outline: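 Percent activity derived from corrected luminescence, normalized between 0x and 1x enzyme controls, then fitted to concentration-response curves. Conditions: 1.25 nM PFK, 0.1 mM ATP, 0.5 mM F6P, 45 min RT.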

[9] = biological target: Ubiquitin carboxyl-terminal hydrolase 1 (Homo sapiens) (UniProt O94782); experiment: Inhibitors of USP1/UAF1: Pilot qHTS (AID 504865);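 also: rhodamine fluorescence freed from ubiquitin-rhodamine substrate followed over time; top concentration of the series differs between compounds; % is scaled to controls: 0 for no effect and ±100 for the full control effect; nearly all actives have a fitted effect of over 35% in size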
Sequence of Ubiquitin carboxyl-terminal hydrolase 1 (Homo sapiens) (O94782 whole entry, looked up): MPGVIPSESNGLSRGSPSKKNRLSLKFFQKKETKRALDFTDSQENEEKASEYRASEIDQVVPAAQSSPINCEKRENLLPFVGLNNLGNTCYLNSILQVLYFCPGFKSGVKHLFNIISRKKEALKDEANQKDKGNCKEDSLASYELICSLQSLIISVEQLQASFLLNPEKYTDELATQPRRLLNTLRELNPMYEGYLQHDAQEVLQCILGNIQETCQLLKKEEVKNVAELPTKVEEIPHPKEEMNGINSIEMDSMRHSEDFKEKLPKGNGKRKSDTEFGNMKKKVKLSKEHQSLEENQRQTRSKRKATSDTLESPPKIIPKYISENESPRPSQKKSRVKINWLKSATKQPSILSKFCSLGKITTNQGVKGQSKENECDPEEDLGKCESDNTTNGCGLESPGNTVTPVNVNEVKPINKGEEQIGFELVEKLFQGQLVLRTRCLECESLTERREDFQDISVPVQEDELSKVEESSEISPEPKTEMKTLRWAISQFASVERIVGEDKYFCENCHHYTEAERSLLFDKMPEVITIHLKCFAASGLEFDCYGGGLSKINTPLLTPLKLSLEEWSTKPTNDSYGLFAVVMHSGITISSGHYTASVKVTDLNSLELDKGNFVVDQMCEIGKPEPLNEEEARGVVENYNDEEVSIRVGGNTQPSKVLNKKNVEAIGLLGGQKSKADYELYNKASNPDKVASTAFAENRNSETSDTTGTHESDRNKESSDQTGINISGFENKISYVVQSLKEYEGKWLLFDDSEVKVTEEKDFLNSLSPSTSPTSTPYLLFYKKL
Outline: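 1nM USP1/UAF1 + cpd, 15 min RT; start w/ Ub-Rho 150nM final; kinetic FL 480/540 nm, 6 reads q60 s. Buffer 50mM HEPES pH 7.8, 0.5mM EDTA, 1mM TCEP, 0.01% Tween-20, 0.1 mg/ml BSA.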

[10] = biological target: Luciferin 4-monooxygenase (Photinus pyralis) (UniProt P08659); experiment: Biochemical firefly luciferase enzyme assay for NPC (AID 624030);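 also: purified P. pyralis luciferase at 10 nM with luciferin and ATP substrate; 0% = DMSO and -100% = full luciferase inhibition by PTC124 control; nearly all actives have a fitted effect of over 70% in size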
Sequence of Luciferin 4-monooxygenase (Photinus pyralis) (P08659 whole entry, looked up): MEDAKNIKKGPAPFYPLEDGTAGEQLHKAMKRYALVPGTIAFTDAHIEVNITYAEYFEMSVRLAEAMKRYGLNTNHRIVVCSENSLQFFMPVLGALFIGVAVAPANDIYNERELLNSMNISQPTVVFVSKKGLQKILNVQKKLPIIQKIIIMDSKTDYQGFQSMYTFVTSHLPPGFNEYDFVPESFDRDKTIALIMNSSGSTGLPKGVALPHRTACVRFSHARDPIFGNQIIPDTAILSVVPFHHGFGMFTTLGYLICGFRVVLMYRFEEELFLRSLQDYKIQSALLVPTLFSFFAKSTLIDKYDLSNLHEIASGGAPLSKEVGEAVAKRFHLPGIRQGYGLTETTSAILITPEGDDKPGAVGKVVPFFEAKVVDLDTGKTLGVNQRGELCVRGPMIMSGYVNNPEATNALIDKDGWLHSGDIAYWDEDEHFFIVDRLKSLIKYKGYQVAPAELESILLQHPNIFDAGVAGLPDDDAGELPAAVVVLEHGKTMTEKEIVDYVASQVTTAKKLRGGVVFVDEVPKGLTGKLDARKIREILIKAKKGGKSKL
Outline: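 Counter-screen for direct inhibition of the luciferase enzyme by approved-drug library compounds, run at 10 nM enzyme in 50 mM Tris acetate (final). Luminescence was read within 5 min of enzyme-buffer addition and normalized to PTC124 versus DMSO (0%).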

[11] = qHTS profiling for inhibitors of Plasmodium falciparum proliferation (AID 504749);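 also: 0% = DMSO vehicle and full inhibition = artemisinin control; nearly all actives have a fitted effect of over 60% in size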; conditions: P. falciparum in erythrocytes, SYBR Green DNA, 72 h, at 12.8 µM (top of the series)
Outline: (§1)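 Fluorescence of SYBR Green-bound parasite DNA, read at 485/535 nm, served as the growth measure. Infected erythrocytes were cultured with compound 72 h; artemisinin (0.29 uM) and DMSO wells defined the normalization range.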

AS120 = experiment: as above; conditions: P. falciparum in erythrocytes, SYBR Green DNA, 72 h; series mostly up to 12.8 µM
Outline: as §1

C2A = experiment: as above; conditions: P. falciparum in erythrocytes, SYBR Green DNA, 72 h; series mostly up to 12.8 µM
Outline: as §1

CP238 = experiment: as above; conditions: P. falciparum in erythrocytes, SYBR Green DNA, 72 h; series mostly up to 12.8 µM
Outline: as §1

CP250 = experiment: as above; conditions: P. falciparum in erythrocytes, SYBR Green DNA, 72 h; series mostly up to 12.8 µM
Outline: as §1

CP252 = experiment: as above; conditions: P. falciparum in erythrocytes, SYBR Green DNA, 72 h; series mostly up to 12.8 µM
Outline: as §1

HB3 = experiment: as above; conditions: P. falciparum in erythrocytes, SYBR Green DNA, 72 h; series mostly up to 12.8 µM
Outline: as §1

SC27B = experiment: as above; conditions: P. falciparum in erythrocytes, SYBR Green DNA, 72 h; series mostly up to 12.8 µM
Outline: as §1

[12] = S16 Schwann cell PMP22 intronic element firefly luciferase assay (AID 624032);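 also: plate controls were DMSO for no effect and PTC124 positive control mean for full effect; nearly all actives have a fitted effect of over 30% in size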
Outline: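 Rat S16 Schwann cells stably carrying a PMP22 intronic element-driven Fluc reporter were seeded overnight, then exposed to compounds for 24 h at 37 °C. Luminescence was normalized to PTC124 (positive control) and DMSO (0% activity).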

[13] = biological target: Glucocorticoid receptor (Homo sapiens) (UniProt P04150); experiment: GR-EFC Redistribution (AID 451; calls by dose curve; also: potency is read from the fitted curve at half-maximal effect); conditions: CHO-K1 GR-EFC translocation, beta-gal luminescence, 2 h
Outline: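 CHO-K1 cells stably expressing nuclear-localized β-gal enzyme acceptor and GR fused C-terminally to the enzyme donor fragment; ligand-driven nuclear translocation restores β-gal by complementation. Compounds titrated up to 46 uM final, 2 h at 37 °C; luminescence read.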

[14] = measured here: cell count channel max response
[15] = measured here: lipid channel max response

Cc1ncc([N+](=O)[O-])n1C[C@H](O)CCl
8.08%: max response [7, 14]
6.22%: max response [7, 15]
inactive: outcome [1] | activity change, negative = inhibition [2] -7.59% | outcome [3] | Potency [4] > 20.6 µM | Potency [5] | outcome [6] | activity change, negative = inhibition [7] -1.27% | outcome [8] | Potency [9] | Potency [10] | activity, negative = inhibition ([11]; parasite line A) 1% | activity, negative = inhibition ([11]; parasite line B) 10.5% | Potency (AS120) | Potency (C2A) | Potency (CP238) | Potency (CP250) | Potency (CP252) | Potency (HB3) | Potency (SC27B)

CC(=C(CCOP(=O)(O)O)SC(=O)c1ccccc1)N(C=O)Cc1cnc(C)nc1N
-2.64%: max response [7, 15]
-3.81%: max response [7, 14]
inactive: outcome [1] | activity change, negative = inhibition [2] 2.39% | outcome [3] | Potency [4] > 20.6 µM | Potency [5] | outcome [6] | activity change, negative = inhibition [7] 0.981% | outcome [8] | Potency [9] | Potency [10] | Potency [12] | activity, negative = inhibition ([11]; parasite line A) -4.37% | activity, negative = inhibition ([11]; parasite line B) 20.3% | Potency (AS120) | Potency (C2A) | Potency (CP238) | Potency (CP250) | Potency (CP252) | Potency (HB3) | Potency (SC27B)

O[C@H](c1cc(C(F)(F)F)nc2c(C(F)(F)F)cccc12)[C@H]1CCCCN1
-16.3%: max response [7, 14]
-23.7%: max response [7, 15]
inactive: outcome [1] | activity change, negative = inhibition [2] 24.6% | outcome [3] | Potency [4] > 20.6 µM | Potency [13] > 20.6 µM | Potency [5] | outcome [6] | activity change, negative = inhibition [7] -11.8% | Potency [9]

Cn1nnnc1SCC1=C(C(=O)O)N2C(=O)[C@@H](NC(=O)[C@@H](O)c3ccccc3)[C@@H]2SC1
-13.8%: max response [7, 15]
inactive: outcome [1] | activity change, negative = inhibition [2] -2.02% | outcome [3] | Potency [4] > 20.6 µM | Potency [13] > 20.6 µM | Potency [5] | outcome [6] | activity change, negative = inhibition [7] 2.73% | outcome [8] | Potency [10] | Potency [12] | activity, negative = inhibition ([11]; parasite line A) 11.7% | activity, negative = inhibition ([11]; parasite line B) 11% | Potency (AS120) | Potency (C2A) | Potency (CP238) | Potency (CP250) | Potency (CP252) | Potency (HB3) | Potency (SC27B)
-4.52%: max response [7, 14]

O=C1CN(/N=C\c2ccc([N+](=O)[O-])o2)C(=O)N1
inactive: outcome [1] | activity change, negative = inhibition [2] -2.23% | outcome [3] | Potency [4] > 20.6 µM | Potency [13] > 20.6 µM | Potency [5] | outcome [6] | activity change, negative = inhibition [7] 1.21% | Potency [9]
0.924%: max response [7, 15]
3.28%: max response [7, 14]

c1ccc(CNc2ncnc3nc[nH]c23)cc1
-12.9%: max response [7, 15]
-13.8%: max response [7, 14]
inactive: outcome [1] | activity change, negative = inhibition [2] 7.66% | outcome [3] | Potency [4] > 20.6 µM | Potency [13] > 20.6 µM | Potency [5] | outcome [6] | activity change, negative = inhibition [7] -0.17% | Potency [9]
